Assay [1] concerns the target Lysosomal acid glucosylceramidase (Homo sapiens) (UniProt P04062). Briefly: Glucocerebrosidase-p2 (AID 348; in the data active = potency below about 10 µM; note: potency is the fitted concentration of half-maximal effect). As to conditions: purified GBA, blue fluorogenic substrate, 40 min. In short, it runs like this:
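Normal human glucocerebrosidase (0.2 nM) with blue fluorogenic substrate (80 uM final) in citrate/phosphate pH 5.9 with 10mM sodium taurocholate, 0.01% tween-20; 40 min RT, NaOH/glycine stop; fluorescence Ex 365/Em 440; AC50 from a titration from 0.6 nM upwards.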

Assay [2] can be described thus: AP1 Signaling Pathway (AID 357; active = well fitted curve in either direction with a large enough effect, not every such curve was filed as active;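 note: ME-180 reporter cells stimulated with EGF at its EC50 level; % is set by controls: 0 for no effect and ±100 for the full control effect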). As to conditions: ME-180 AP-1-bla reporter, EGF-induced, beta-lactamase ratio, 5 h; at 7.69 µM (top of the series) unless noted. The gist of the method: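 First, ME-180 AP-1-bla cells were cultured overnight at 37 °C in low-serum Opti-MEM. Next, titrated compounds with EC50 EGF were incubated 5 hours. Finally, CCF4 was added for 2.5 hours and the 460/530 nm ratio recorded.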

The target of assay [3] is Cytochrome P450 1A2 (Homo sapiens) (UniProt P05177). Briefly: p450-cyp1a2 (AID 410; calls by dose curve; note: potency is the fitted concentration of half-maximal effect;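 for activity change, negative = inhibition: -100% = full effect of reference inhibitor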). As to conditions: recombinant CYP1A2, luciferin-ME demethylation, luminescence; series mostly up to 57 µM. The gist of the method:
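Luminescent demethylation readout: Luciferin-ME (100uM, equal to Km) turned over by 20nM CYP1A2 for 60 min at room temperature after NADPH regeneration addition, following 10 min compound preincubation. Normalization used 57 uM furafylline as full inhibition.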

A short description of assay [4]: NFAT Signaling Pathway (AID 444; active = well fitted curve in either direction with a large enough effect, not every such curve was filed as active;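 note: carbachol stimulus at about its EC50 of 1 µM final; % is set by controls: 0 for no effect and ±100 for the full control effect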). As to conditions: Jurkat NFAT-bla M1, carbachol, beta-lactamase ratio, 5 h; at 7.69 µM (top of the series) unless noted. In short, it runs like this: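 Read-out: CCF4 FRET ratio (460 nm/530 nm) after 1 h RT dye loading, used for %activity and AC50 from titration series. Cells: Jurkat NFAT-β-lactamase/M1 line, treated with compound plus 1 uM carbachol for 5 h, 37 °C.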

A short description of assay [5]: Stat Signaling Pathway (AID 446; active = well fitted curve in either direction with a large enough effect, not every such curve was filed as active;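 note: ME-180 cervical cancer cells given 40 pM IL-6 alongside compound; SIE-controlled beta-lactamase reporter measured as 460/530 nm FRET emission ratio; % is set by controls: 0 for no effect and ±100 for the full control effect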). The conditions noted are these: ME-180 (cervical carcinoma) SIE beta-lactamase reporter, IL-6 stimulated, 5 h; at 7.69 µM (top of the series) unless noted. In short, it runs like this: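 Overnight-plated ME-180 cells bearing a STAT Inducible Element beta-lactamase reporter; 5 h co-exposure to compound and 40 pM IL-6; values normalized to 300 pM IL-6 and 125 nM JAK inhibitor controls.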

Assay [6] concerns the target Glucocorticoid receptor (Homo sapiens) (UniProt P04150). Put plainly: GR-EFC Redistribution (AID 451; calls by dose curve; note: potency is the fitted concentration of half-maximal effect). As to conditions: CHO-K1 GR-EFC translocation, beta-gal luminescence, 2 h. The gist of the method: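 Translocation of GR-ED fusion to nuclear EA restores b-gal, read by luminescence after 1 h room-temperature detection. Engineered CHO-K1 biosensor cells, 1,000/well, exposed 2 h at 37 C to titrations up to 46 uM final.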

Assay [7] deals with Mitogen-activated protein kinase 10 (Mus musculus) (UniProt Q61831). Briefly: JNK3 AlphaScreen Assay (AID 530; active = well fitted curve in either direction with a large enough effect, not every such curve was filed as active;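 note: kinase came from lysate of stimulated human HepG2 cells; signal reports phosphorylation of biotinylated GST-cJun 1-79 at Ser73 with 10 µM ATP; % is set by controls: 0 for no effect and ±100 for the full control effect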). The conditions noted are these: JNK3 lysate, c-Jun phosphorylation; series mostly up to 57.1 µM. In short, it runs like this: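 qHTS titrations with 15 min compound pre-incubation before adding ATP (10 uM final). Read-out: AlphaScreen of Ser73-phosphorylated biotin-GST-cJun using HepG2 lysate JNK3 activated by IL-1β and TNFα.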

Assay [8] deals with 3',5'-cyclic-AMP phosphodiesterase 4B (Homo sapiens) (UniProt Q07343). Put plainly: qHTS Assay for Inhibitors of PDE-IV (AID 607; active = well fitted activation curve with a large enough effect in the main read-out, with a control signal flat, not every such curve was filed as active; note: % of control where 0% means no effect). The conditions noted are these: HEK293 ACTOne CNG channel cells, membrane potential fluorescence; series mostly up to 22.9 µM. In short, it runs like this:
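Live HEK293 cells with a modified cyclic nucleotide-gated (CNG) channel report intracellular cAMP via membrane-potential dye fluorescence (ex 535/em 590 nm). Endogenous PDE-IV was targeted. Compounds were tested at up to 22.9 uM final; RO 20-1724 100 uM served as control.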

For assay [9], the target named is Cytochrome P450 3A4 (Homo sapiens) (UniProt P08684). Briefly: qHTS Assay for Activators of Cytochrome P450 3A4 (AID 885). Note: nearly all actives have a fitted effect of over 65% in size. The conditions noted are these: recombinant CYP3A4, Luciferin-PPXE luminescence, 60 min; series mostly up to 57.1 µM. The gist of the method:
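Using 20nM recombinant human CYP3A4 in potassium phosphate (200mM), substrate Luciferin-PPXE at 25uM, luminescent luciferin detection followed a 60-min RT NADPH reaction; data scaled to 57 uM ketoconazole.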
On the technique in general: qHTS replaces the single test concentration by a dilution series.

Assay [10] addresses Dual specificity protein kinase CLK4 (Homo sapiens) (UniProt Q9HAZ1). Briefly: qHTS Assay for Inhibitors of CDC-like Kinase 4 (Kinase-Glo Assay) (AID 1770). Note: nearly all actives have a fitted effect of over 65% in size. Note: potency is the fitted concentration of half-maximal effect. The conditions noted are these: recombinant Clk4, Kinase-Glo ATP depletion luminescence; series mostly up to 66.7 µM. The gist of the method: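 Substrate mix (RS peptide 100 uM, ATP 1 uM) dispensed, compound pinned in, then Clk4 added to 25 nM final. Incubated 4.5 h at RT; Kinase-Glo reagent added, luminescence read after 5 min.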

Assay [11] has the same target. Put plainly: qHTS Assay for Inhibitors of CDC-like Kinase 4 (ADP-Glo Assay) (AID 1771). Note: nearly all actives have a fitted effect of over 70% in size. Note: potency is the fitted concentration of half-maximal effect. As to conditions: recombinant CLK4, ADP-Glo luminescence; series mostly up to 80 µM. In short, it runs like this:
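ADP production was read by ADP-Glo luminescence after residual ATP depletion, following 1 h room-temperature reaction of 25 nM Clk4, 1 uM ATP and 100 uM RS peptide with MgCl2, EGTA, DTT and Triton X-100.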

Assay [12] shares this target. Briefly: qHTS Assay for Inhibitors of CDC-like Kinase 4 (ADP-FP Assay) (AID 1795). Note: nearly all actives have a fitted effect of over 60% in size. Note: potency is the fitted concentration of half-maximal effect. As to conditions: Transcreener ADP fluorescence polarization; series mostly up to 50 µM. In short, it runs like this:
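Clk4 6.25 nM; RS peptide 100 uM; ATP 1 uM; 25 mM Tris pH 7.5, 10 mM MgCl2; 1 h reaction. ADP detected via antibody/orange tracer FP displacement; TG003 positive control.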

In assay [13] the target is Ubiquitin carboxyl-terminal hydrolase 1 (Homo sapiens) (UniProt O94782). Briefly: Inhibitors of USP1/UAF1: Pilot qHTS (AID 504865).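 Note: rhodamine fluorescence freed from ubiquitin-rhodamine substrate followed over time; top concentration of the series differs between compounds; % is set by controls: 0 for no effect and ±100 for the full control effect; nearly all actives have a fitted effect of over 35% in size.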 The conditions noted are these: purified USP1/UAF1, Ub-rhodamine cleavage fluorescence; series mostly up to 54.9 µM. The gist of the method:
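In 50mM HEPES pH 7.8 containing 0.5mM EDTA, 1mM TCEP, 0.1 mg/ml BSA and 0.01% Tween-20, 1nM USP1/UAF1 is exposed to compound for 15 min, then Ub-Rho (150nM final) is added and fluorescence is read over time.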

A short description of assay [14]: Primary qHTS for small molecule stabilizers of the endoplasmic reticulum resident proteome: Secreted ER Calcium Modulated Protein (SERCaMP) assay (AID 1508630). Note: % is set by controls: 0 for no effect and ±100 for the full control effect. The conditions noted are these: SH-SY5Y GLuc-SERCaMP (Gaussia luciferase released on ER calcium loss) secretion, thapsigargin, luminescence; series mostly up to 38.4 µM. In short, it runs like this:
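The SH-SY5Y reporter protocol was run at 3 concentrations up to 38.3 uM (primary) or 11 concentrations (follow-up): 16 h compound, 100 nM thapsigargin for 4 h, then extracellular luciferase luminescence.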

Assay [15] has as its target Glucocorticoid receptor (Homo sapiens) (UniProt P04150). Briefly: GR-GFP Redistribution (AID 450;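 active = compounds whose dose series gives a full or clear partial fitted curve of increased nuclear translocation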; note: potency is the fitted concentration of half-maximal effect). The conditions noted are these: U2OS GR-GFP nuclear translocation, laser cytometry, 2 h.
Assay [16] deals with Cytochrome P450 3A4 (Homo sapiens) (UniProt P08684). Briefly: qHTS Assay for Inhibitors and Substrates of Cytochrome P450 3A4 (AID 884). Note: potency is the fitted concentration of half-maximal effect; nearly all actives have a fitted effect of over 50% in size. As to conditions: recombinant CYP3A4, Luciferin-PPXE luminescence; series mostly up to 57.1 µM. In short, it runs like this:
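Luminescent readout of luciferin produced by CYP3A4 (20 nM) dealkylation of Luciferin-PPXE, 25 uM (its KM). NADPH-driven reaction ran 60 min at RT after 10 min compound preincubation; data scaled to 57 uM ketoconazole as 100% inhibition.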

Assay [17] deals with Cytochrome P450 2D6 (Homo sapiens) (UniProt P10635). Briefly: qHTS Assay for Inhibitors and Substrates of Cytochrome P450 2D6 (AID 891). Note: potency is the fitted concentration of half-maximal effect; nearly all actives have a fitted effect of over 60% in size. The conditions noted are these: recombinant CYP2D6, luciferin-ME EGE luminescence; series mostly up to 57.1 µM. The gist of the method: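 Luminescent read-out of luciferin formed by 5 nM human CYP2D6 demethylating 30 uM Luciferin-ME EGE (Km level) over 60 min at room temperature after NADPH regeneration addition. Data normalized to full inhibition by 1.43 uM quinidine.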

For assay [18], the target named is Cytochrome P450 2C9 (Homo sapiens) (UniProt P11712). Briefly: qHTS Assay for Inhibitors and Substrates of Cytochrome P450 2C9 (AID 883). Note: % is set by controls: 0 for no effect and ±100 for the full control effect; nearly all actives have a fitted effect of over 60% in size. The conditions noted are these: recombinant CYP2C9, luciferin-H luminescence, 60 min; series mostly up to 57.1 µM. In short, it runs like this:
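Turnover of Luciferin-H (100uM, KM) by 10nM human CYP2C9 was measured over 60 min at 37C with NADPH regeneration; inhibitors and some substrates reduce luminescence. Data normalized to sulphaphenazole 57uM.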

Unmarked numbers belong to inactive results. Records with an inconclusive call do not appear. The source made the active and inactive calls. Unless noted, calls come from the whole dose curve; as a rule, active = well fitted curve in the direction sought with a large enough effect; inconclusive = small, poorly fitted or top-dose-only effect, or another doubt; inactive = no such curve, though single readings can be large; an effect the other way counts as inactive or inconclusive. Where only a bound is given, the exact number is not on record here.

3',5'-cyclic-AMP phosphodiesterase 4B (Homo sapiens), sequence (Q07343 whole entry, looked up): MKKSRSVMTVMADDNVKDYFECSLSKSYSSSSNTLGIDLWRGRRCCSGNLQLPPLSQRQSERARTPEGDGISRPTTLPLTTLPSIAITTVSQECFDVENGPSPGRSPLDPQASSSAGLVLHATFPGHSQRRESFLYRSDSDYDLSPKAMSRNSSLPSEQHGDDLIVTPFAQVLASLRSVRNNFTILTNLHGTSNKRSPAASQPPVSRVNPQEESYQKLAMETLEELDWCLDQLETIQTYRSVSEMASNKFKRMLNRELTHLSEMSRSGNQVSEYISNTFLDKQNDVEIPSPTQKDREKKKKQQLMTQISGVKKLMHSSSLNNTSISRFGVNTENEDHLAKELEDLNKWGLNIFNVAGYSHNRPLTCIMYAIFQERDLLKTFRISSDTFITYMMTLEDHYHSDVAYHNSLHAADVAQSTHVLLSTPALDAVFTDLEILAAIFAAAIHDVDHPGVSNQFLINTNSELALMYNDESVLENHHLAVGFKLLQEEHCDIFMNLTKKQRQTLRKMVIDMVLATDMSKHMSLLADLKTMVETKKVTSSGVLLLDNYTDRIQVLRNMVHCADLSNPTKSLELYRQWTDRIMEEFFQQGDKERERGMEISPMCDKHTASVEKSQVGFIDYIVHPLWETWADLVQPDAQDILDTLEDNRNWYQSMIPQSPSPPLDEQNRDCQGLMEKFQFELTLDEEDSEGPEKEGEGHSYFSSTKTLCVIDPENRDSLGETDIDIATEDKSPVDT
Dual specificity protein kinase CLK4 (Homo sapiens), sequence (Q9HAZ1 whole entry, looked up): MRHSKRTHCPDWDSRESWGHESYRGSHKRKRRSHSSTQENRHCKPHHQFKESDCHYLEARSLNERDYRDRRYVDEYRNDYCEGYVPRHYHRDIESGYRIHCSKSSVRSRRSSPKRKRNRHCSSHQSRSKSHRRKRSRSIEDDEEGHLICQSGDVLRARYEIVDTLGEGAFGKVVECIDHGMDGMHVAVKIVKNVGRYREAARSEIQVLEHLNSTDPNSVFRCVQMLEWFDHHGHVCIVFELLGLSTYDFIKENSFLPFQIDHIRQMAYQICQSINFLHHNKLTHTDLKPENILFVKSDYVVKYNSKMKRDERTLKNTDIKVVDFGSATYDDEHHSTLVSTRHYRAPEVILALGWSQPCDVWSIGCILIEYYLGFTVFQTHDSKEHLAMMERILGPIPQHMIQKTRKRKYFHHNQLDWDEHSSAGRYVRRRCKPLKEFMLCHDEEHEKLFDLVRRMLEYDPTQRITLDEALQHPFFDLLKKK
Cytochrome P450 3A4 (Homo sapiens), sequence (P08684 whole entry, looked up): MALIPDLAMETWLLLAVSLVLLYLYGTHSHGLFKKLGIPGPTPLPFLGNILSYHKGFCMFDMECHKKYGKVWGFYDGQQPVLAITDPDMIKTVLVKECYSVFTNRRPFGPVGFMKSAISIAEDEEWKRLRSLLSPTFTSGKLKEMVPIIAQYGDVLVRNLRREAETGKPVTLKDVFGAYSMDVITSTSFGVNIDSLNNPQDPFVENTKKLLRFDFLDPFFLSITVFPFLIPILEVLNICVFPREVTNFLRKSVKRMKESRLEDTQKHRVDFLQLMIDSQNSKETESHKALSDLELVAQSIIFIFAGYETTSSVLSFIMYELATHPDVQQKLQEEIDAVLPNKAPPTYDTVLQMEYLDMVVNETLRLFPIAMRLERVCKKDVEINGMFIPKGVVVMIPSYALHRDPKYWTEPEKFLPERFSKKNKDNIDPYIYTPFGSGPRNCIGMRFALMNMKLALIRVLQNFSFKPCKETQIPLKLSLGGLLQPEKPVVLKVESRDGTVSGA
Ubiquitin carboxyl-terminal hydrolase 1 (Homo sapiens), sequence (O94782 whole entry, looked up): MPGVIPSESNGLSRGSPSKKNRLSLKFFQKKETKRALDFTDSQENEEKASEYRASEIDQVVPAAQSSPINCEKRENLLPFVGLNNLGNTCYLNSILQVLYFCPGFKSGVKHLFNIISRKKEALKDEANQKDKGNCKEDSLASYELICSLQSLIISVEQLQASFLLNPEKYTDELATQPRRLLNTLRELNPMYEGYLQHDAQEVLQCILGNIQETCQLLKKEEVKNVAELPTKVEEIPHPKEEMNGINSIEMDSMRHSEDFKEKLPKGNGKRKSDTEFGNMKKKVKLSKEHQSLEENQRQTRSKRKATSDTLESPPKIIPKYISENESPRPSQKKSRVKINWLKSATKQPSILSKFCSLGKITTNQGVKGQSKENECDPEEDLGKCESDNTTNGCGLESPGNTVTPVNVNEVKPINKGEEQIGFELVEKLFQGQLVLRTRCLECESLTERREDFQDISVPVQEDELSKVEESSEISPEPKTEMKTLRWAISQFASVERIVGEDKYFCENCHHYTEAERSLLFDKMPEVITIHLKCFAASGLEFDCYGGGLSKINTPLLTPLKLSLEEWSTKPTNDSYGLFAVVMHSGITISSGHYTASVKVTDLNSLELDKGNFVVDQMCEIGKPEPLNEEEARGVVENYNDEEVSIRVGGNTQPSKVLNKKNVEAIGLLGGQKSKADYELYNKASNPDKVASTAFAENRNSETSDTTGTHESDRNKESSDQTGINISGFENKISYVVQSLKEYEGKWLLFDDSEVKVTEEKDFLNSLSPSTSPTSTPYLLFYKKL
Lysosomal acid glucosylceramidase (Homo sapiens), sequence (P04062 whole entry, looked up): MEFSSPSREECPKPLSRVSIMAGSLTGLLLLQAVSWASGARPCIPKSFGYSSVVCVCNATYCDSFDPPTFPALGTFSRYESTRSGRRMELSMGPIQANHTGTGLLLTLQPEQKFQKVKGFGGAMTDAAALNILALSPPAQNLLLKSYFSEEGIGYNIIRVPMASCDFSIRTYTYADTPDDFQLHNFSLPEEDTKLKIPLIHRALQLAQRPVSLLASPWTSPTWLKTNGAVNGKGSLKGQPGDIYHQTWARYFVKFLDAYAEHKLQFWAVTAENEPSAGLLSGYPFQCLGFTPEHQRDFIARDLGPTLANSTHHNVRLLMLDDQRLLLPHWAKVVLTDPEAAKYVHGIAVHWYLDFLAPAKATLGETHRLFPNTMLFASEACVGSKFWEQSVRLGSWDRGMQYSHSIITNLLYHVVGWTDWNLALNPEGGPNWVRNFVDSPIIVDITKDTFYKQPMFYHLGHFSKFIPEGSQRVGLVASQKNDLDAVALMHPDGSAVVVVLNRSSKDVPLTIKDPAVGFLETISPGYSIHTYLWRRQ
Glucocorticoid receptor (Homo sapiens), sequence (P04150 whole entry, looked up, the tested form may be a part): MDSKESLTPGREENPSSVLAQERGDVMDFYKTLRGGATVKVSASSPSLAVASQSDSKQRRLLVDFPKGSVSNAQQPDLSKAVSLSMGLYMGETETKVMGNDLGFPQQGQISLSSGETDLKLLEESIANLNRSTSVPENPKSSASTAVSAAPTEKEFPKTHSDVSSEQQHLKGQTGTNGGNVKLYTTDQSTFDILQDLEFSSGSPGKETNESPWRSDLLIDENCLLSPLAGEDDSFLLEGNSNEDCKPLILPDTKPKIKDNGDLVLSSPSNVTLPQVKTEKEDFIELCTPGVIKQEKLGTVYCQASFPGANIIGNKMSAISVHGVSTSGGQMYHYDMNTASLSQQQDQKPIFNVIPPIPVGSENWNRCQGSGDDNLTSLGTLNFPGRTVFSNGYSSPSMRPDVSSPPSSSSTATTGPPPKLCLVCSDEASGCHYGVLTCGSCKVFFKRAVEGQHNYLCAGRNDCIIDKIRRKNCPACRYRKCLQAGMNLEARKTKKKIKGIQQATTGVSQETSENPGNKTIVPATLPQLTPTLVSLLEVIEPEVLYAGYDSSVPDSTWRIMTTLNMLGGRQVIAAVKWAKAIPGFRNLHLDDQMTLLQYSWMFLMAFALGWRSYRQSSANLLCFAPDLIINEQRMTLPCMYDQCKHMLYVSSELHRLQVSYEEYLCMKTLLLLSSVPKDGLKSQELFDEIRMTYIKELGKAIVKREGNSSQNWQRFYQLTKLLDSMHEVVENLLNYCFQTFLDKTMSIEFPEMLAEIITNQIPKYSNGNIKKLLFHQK
Cytochrome P450 1A2 (Homo sapiens), sequence (P05177 whole entry, looked up): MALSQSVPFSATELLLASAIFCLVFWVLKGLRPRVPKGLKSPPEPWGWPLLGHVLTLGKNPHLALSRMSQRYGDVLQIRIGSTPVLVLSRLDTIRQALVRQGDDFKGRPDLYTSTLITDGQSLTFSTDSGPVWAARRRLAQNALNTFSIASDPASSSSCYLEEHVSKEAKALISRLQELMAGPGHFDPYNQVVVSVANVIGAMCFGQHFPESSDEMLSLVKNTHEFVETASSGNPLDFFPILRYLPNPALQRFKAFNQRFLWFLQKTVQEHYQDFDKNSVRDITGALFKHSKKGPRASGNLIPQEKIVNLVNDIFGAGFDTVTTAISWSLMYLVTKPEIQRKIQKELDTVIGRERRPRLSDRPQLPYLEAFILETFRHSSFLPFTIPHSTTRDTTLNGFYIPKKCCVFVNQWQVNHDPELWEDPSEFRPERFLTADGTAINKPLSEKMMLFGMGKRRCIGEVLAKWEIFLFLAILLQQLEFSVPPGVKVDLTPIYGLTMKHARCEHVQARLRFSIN
Cytochrome P450 2C9 (Homo sapiens), sequence (P11712 whole entry, looked up): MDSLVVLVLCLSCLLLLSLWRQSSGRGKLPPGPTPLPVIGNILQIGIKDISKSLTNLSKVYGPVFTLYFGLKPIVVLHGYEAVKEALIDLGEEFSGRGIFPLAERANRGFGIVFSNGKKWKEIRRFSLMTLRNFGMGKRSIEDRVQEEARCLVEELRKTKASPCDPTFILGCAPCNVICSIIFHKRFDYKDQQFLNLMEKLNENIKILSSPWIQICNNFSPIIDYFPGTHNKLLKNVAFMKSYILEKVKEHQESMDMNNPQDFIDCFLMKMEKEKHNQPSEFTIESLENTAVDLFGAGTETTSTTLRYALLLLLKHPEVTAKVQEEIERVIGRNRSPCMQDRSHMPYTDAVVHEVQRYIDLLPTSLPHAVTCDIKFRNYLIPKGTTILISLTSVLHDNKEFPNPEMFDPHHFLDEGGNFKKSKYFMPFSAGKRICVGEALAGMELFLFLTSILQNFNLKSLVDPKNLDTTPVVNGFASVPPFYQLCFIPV

`CN(C)C(=O)c1ccc(-c2cncnc2Nc2ccccc2)cc1`: the Potency in assay [1] was above 11.4 µM; in [3], 31.6 µM (active); in [6], above 46 µM. For the same compound, the activity change, negative = inhibition in assay [2] was -7.47%; in [4], 1.8%. Also, the activity, negative = inhibition in assay [5] was -6.42%. The Potency entry in assay [7], in assay [8], in assay [9], in assay [10], in [11] and in assay [12] was “inactive” each time. In addition, the Potency entry in [13] was “inactive”. Further, in assay [14], the result was inactive.

Consider `COc1ccccc1CNc1cc(-c2ccccc2C)ncn1`, for which the Potency is above 11.4 µM in assay [1], 5.01 µM (active) in assay [3], above 46 µM in assay [15] and above 46 µM in [6]. For the same compound, the activity change, negative = inhibition was -17.3% in assay [2] and -18.6% in assay [4]. Further, the activity, negative = inhibition in assay [5] is 14.3%. Also, the Potency entry in assay [7], in assay [9], in [10], in assay [11] and in assay [12] was “inactive” throughout. For the same compound, in assay [14], the result was inactive.

Take `COc1ccc(-n2c(=O)c(-c3ccc(F)cc3)nc3cncnc32)cc1`: the Potency in assay [1] was above 11.4 µM; in assay [15], above 9.22 µM; in assay [6], above 46 µM. Also, the activity change, negative = inhibition was 7.36% in assay [2] and -20% in assay [4]. In addition, the Potency result in [3], in assay [7], in [8], in assay [10], in assay [11] and in assay [12] was “inactive” each time. Further, the Potency result in assay [13] is “inactive”. The outcome in [14] was inactive.

For `N#Cc1ccccc1-c1ccc2ncnc(NC3CC3)c2c1`, the Potency in assay [1] was above 11.4 µM; in assay [3] it was 0.1 µM (active); in [15], above 46 µM; in assay [6] it was above 46 µM; in assay [16], 2 µM (active); in assay [10], 6.31 µM (active). For the same compound, the Potency in assay [11] is 5.62 µM (active); in assay [12], 7.08 µM (active). The activity change, negative = inhibition in assay [2] was -12.1%; in assay [4], 21.2%. The Potency entry in [7], in [9] and in assay [13] was “inactive” throughout. For the same compound, the outcome in assay [14] was inactive.

`N#Cc1cccc(-c2nccc(NCc3ccccc3)n2)c1`: the Potency is above 11.4 µM in assay [1]; 0.501 µM (active) in [3]; above 46 µM in [15]; above 46 µM in [6]; 7.94 µM (active) in [17]; 14.1 µM (active) in assay [10]. For the same compound, the Potency was 14.1 µM (active) in [11] and 15.8 µM (active) in assay [12]. The activity change, negative = inhibition in assay [2] was -20.8%; in assay [4], 13.6%. Further, the activity, negative = inhibition in assay [5] was -6.24%. For the same compound, the Potency result in [7] and in assay [9] was “inactive” each time. Also, the result in assay [14] was inactive.

For the compound `O=c1c(-c2ccccc2)nc2cncnc2n1-c1ccccc1`, the Potency is above 11.4 µM in [1], 5.01 µM (active) in [3] and above 46 µM in assay [6]. Also, the activity change, negative = inhibition was -10.5% in assay [2] and 2.09% in [4]. For the same compound, the activity, negative = inhibition in assay [5] is 0.883%. The Potency result in [7], in assay [10], in [11], in [12] and in [13] was “inactive” throughout. Besides, in [14], the result was inactive.

For the compound `CNc1nc(-c2c(C)noc2C)nc2ccccc12`, the Potency is above 11.4 µM in [1]; 0.0501 µM (active) in assay [3]; above 46 µM in assay [15]; above 46 µM in assay [6]; 17.8 µM (active) in assay [10]; 20 µM (active) in assay [11]. Also, the activity change, negative = inhibition is 5.72% in assay [2], 8.72% in assay [4] and 37.6% [at 2.29 µM] in assay [18]. The activity, negative = inhibition in assay [5] is -5.04%. In addition, the Potency result in assay [7], in [8], in [9] and in assay [12] was “inactive” throughout. Moreover, the outcome in [14] was inactive.
